# Measured values published in the supplement of paper PMC6555819.
# Assays:
# Experiment in all cases: PBM binding z-score (relative to random genomic background probes); higher = stronger binding; sequences stand for … in GC…GCGATTGACAGCGTAGAATGAAGG
# [1] = system: RARb homodimer (NR concentration 270 nM)
# Procedure, shortened: (§1)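 Binding z-scores take random background probes as their reference. They come from custom Agilent 4×180K protein-binding microarrays incubated 1 h with ligand-free nuclear receptor dimers, with antibodies against each partner (one per run) detecting binding. Scanned fluorescence was regression-normalized.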
# [2] = system: RARg:RXRa (NR concentration 270 nM, RXRa partner concentration 90 nM)
# Procedure, shortened: as §1
# [3] = system: RARg homodimer (NR concentration 270 nM)
# Procedure, shortened: as §1
# [4] = system: RXRa DBDmut IVT, anti-RXR (DBD mutation: RXRa K156A/R161A, NR concentration 90 nM)
# Procedure, shortened: as §1
# [5] = system: RXRa homodimer (NR concentration 180 nM)
# Procedure, shortened: as §1
# [6] = system: THRa:RXRa (NR concentration 90 nM, RXRa partner concentration 90 nM)
# Procedure, shortened: as §1
# [7] = system: THRa homodimer (NR concentration 90 nM)
# Procedure, shortened: as §1
# [8] = system: VDR homodimer (NR concentration 270 nM)
# Procedure, shortened: as §1
Sequence,PBM binding z-score [1],PBM binding z-score [2],PBM binding z-score [3],PBM binding z-score [4],PBM binding z-score [5],PBM binding z-score [6],PBM binding z-score [7],PBM binding z-score [8]
CCTACTGGGCCATTCAAAGGTCATTGATCATATG,4.5,4.85,3.67,0.609,4.61,3.25,0.994,2.4
CGTCCAAGGTCAGGAGGTCAGTGAAAGCGACGTG,5.53,7.05,7.08,2.75,6.98,4.05,2.68,2.82
AGTCAAAGTTCAGCTAGGTAACGTAAGATATGCT,3.28,4.23,5.17,3.2,2.96,2.46,0.0376,2.26
CCTCGGAGGACAACAGGAGGACAGAGCTGCCAGA,1.1,1.11,1.41,-0.107,0.167,1.61,0.577,0.157
CGTCCAAGGTCAAGGTCAGTGACAGAGACTCGAA,5.06,6.76,7.62,3.72,6.77,4.35,3.7,3.35
AGAATGAGGTTCTACGTAGATCAGGGAAGAAAGT,-0.327,-0.12,0.0722,0.025,-0.0793,-0.0436,-0.709,-0.322
ATACGTAGGTTAAGGGTCATTCAGGTTGGTTCGC,4.06,5.01,3.58,2.11,6.29,3.72,1.6,4.36
CGTCCAAGGTCAGAAGGTCAGTGAAAGCGACGTG,5.32,7.13,6.77,2.87,5.71,4.12,1.8,2.18
TCGCCTAGGTCAGATCGGGCCAGTATACGCTATA,2.21,2.39,3.24,0.643,1.38,3.98,0.0988,-0.139
CGAACTAGGTCAGAACAGGACAGCGAAGGATGAT,2.08,2.39,3.18,0.432,1.39,3.82,0.236,-0.0467
TCGAGTAGGTTAGTCGGGGCAATCAGCCAACATA,0.889,0.0718,0.25,0.255,0.0944,2.38,-0.198,-0.417
GCTATTAGTTGAAAGCGCAACCGAATGATTCTCG,-0.696,-0.258,-0.0474,0.445,-0.166,-0.508,-0.515,-0.738
TCATATAGGTAAATGCTCGGTGAAAGTCCGATCT,0.197,0.387,0.081,1.45,0.76,0.193,0.208,0.375
TCATATAGCTAAAGGTGAAAGTCGAACGATATGA,1.14,1.43,0.944,0.443,1.84,1.18,-0.427,-0.396
GCTGGTAGGTCAACTGATGGTCAGCTAAAGCTCG,3.79,5.73,5.34,1.57,3.65,2.54,0.0326,0.11
CTCGAACGGTCGTGCTCAGGTGAGTATACCAAAC,0.628,0.435,0.489,0.177,-0.088,1.4,0.536,-0.528
TATACAGAGTCAAAGGCCAGAGTACGAATGTCGA,0.843,0.902,1.01,-0.862,1.03,-0.0396,-0.776,0.0199
TCATATAGGTTAACAGGTGAAAGTCCGTAAGTTA,1.85,2.13,1.57,1.53,2.09,1.39,0.525,0.443
TCTATTAGTTGATGAGGGCAACCGAAACAGCGGA,1.27,0.771,0.907,1.31,1.06,1.68,0.938,1.35
TCTACCAGGCCAGAGGGTCACTCAAGAGGTACGG,3,3.03,2.46,0.518,2.92,1.93,0.581,0.936
CAAACTAGGTTAAGAGGTCAAAGTCCGCTTCCCG,4.7,5.88,5.15,2.2,6.79,3.89,1.83,4.48
ACGATTAGTTGAGACGAGGGCAACCGATAGGTTG,0.939,0.385,0.643,-0.112,0.354,2.41,-0.196,0.605
TCGAGTAGGTTACCAATGGGGCATCCAGCTTTCT,0.918,1.39,0.452,-0.00896,0.647,-0.146,-0.638,-0.823
CTCGAAAGGTCCTGCTCAGGTGAGTATACCAAAC,0.614,0.95,0.414,-0.0806,0.666,2.11,0.634,-0.488
AGAATGAGGTTAAGATCAGAGAAACAGAATACAT,0.686,2.05,1.45,0.652,2.36,2.29,0.47,0.291
CGTCCAAGGTCGGAGAGGTCAGTGAATGCCGAGT,4.01,4.23,4.66,2.06,3.74,3.34,1.31,3.93
CGTCCAAGGTGAATGCTAGGTCAGTGAAAGCATT,2.81,3.71,1.91,-0.198,1.02,3.27,1.59,-0.00133
AGAATGAGGATAAGATCAGGGAAACAGAATACAT,-0.0231,0.224,0.322,-0.458,0.578,1.42,0.69,-0.103
CCGACTGGGGAATAAGGTTACCATAAGCCAGCCC,1.02,0.435,0.223,-0.297,0.812,2.03,1.18,-0.0686
